# PMC4336329 (PLoS ONE, 2015)
# Among all 310,000 compounds or so, about 14,000 (4.5%) showed an effect of 50% or more. The effect is printed as a negative number. Many of the other results were omitted from the sample, so strong results are more common in it than they were.
# Biological target: human ether-à-go-go-related gene (hERG) potassium channel (human, UniProt Q12809)
# Experiment: primary screen, population patch clamp on CHO cells stably expressing hERG; higher = less effect of the substance
# 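Also: peak tail current of the secondary pulse compared with the same well before compound.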
# Chain of human ether-à-go-go-related gene (hERG) potassium channel (Q12809 whole entry, looked up): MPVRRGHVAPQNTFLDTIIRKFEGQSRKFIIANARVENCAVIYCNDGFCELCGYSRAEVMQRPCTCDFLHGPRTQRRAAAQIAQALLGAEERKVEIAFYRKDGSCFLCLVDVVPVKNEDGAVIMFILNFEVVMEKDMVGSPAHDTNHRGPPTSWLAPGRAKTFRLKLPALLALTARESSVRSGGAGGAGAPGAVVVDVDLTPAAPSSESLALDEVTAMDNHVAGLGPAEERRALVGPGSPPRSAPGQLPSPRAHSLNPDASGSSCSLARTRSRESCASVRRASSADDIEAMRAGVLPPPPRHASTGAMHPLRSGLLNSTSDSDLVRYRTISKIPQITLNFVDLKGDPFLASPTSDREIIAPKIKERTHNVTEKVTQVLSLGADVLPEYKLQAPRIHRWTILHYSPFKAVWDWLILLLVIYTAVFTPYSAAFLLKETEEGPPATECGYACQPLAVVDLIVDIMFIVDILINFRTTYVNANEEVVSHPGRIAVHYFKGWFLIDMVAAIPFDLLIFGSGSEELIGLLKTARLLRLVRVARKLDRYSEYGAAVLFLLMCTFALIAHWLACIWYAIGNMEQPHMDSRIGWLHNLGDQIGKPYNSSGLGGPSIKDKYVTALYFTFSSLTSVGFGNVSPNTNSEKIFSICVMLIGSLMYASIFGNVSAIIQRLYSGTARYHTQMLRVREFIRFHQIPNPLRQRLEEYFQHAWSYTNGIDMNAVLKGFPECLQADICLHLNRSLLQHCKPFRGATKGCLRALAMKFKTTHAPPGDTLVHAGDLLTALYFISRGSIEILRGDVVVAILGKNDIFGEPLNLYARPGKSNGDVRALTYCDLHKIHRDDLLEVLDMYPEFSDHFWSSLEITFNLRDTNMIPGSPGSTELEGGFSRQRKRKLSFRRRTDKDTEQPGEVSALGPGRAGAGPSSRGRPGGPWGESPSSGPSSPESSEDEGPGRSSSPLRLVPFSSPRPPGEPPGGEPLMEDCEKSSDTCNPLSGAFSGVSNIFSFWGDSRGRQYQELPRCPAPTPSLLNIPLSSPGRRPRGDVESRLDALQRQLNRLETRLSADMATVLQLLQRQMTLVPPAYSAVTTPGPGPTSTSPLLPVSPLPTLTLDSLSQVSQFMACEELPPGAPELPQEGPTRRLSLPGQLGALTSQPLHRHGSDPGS
row,Structure (SMILES),"hERG current change (%, negative = inhibition) at 10uM"
1,Cn1nc(C(F)(F)F)c(-c2ccc(Br)cc2)c1NC(=O)c1cccnc1,0.61%
2,O=C1Nc2cc(C(=O)NCCN3CCCCCC3)ccc2S/C1=C\c1ccccc1,-43.9%
3,CCS(=O)(=O)N1CCN(Cc2nc3ccccc3c(=O)[nH]2)CC1,-12.9%
4,CC(=O)c1cccc(NC(=O)CCNC(=O)c2ccccc2Cl)c1,11.4%
5,CCCCCCCN1CCC(=O)N([C@H](CO)CC(C)C)CC1,-63%
6,COc1ccc(N(CC(O)CN2CCOCC2)S(=O)(=O)c2ccccc2)cc1 (stereo not drawn),-12.1%
7,Cc1ccc2c(c1)C1CN(C)CCC1N2C(=O)c1cccs1 (stereo not drawn),-22%
8,CC(=O)/C(C[N+]1(C)CCCCC1)=N\O.[I-],16.4%
9,CC1(C)Cc2c(sc3c2c(=N)n(Cc2ccco2)c(=O)n3Cc2ccccc2)CO1,-12.5%
10,Cc1cc(OC(C)C(=O)N[C@H](C(=O)O)c2ccccc2)c2c3c(c(=O)oc2c1)CCC3 (stereo partly drawn),-3.23%
11,Cn1cnc(S(=O)(=O)NCc2ccccc2)c1,2.77%
12,CN(C)CCNc1nc(-c2ccccc2)nnc1C(F)(F)F,-3.83%
13,O=C(Nc1ccccc1N1CCCCC1)c1cc(S(=O)(=O)N2CCOCC2)ccc1Cl,-4.01%
14,COc1ccc2c(c1)C(C)CC(C)(C)N2C(=O)CSc1ncn[nH]1 (stereo not drawn),-10.9%
15,CN(c1ccc(C(=O)N2CCOCC2)cc1)S(=O)(=O)c1ccc(Cl)cc1,-34.2%
16,CCc1[nH]nc2c1C(C(C)C)C(C#N)=C(N)O2 (stereo not drawn),10.8%
17,CN(C)CCN(C(=O)C1CCCCC1)c1nc2cc3c(cc2s1)OCO3.Cl,-9.7%
18,CCC(C)COC(=O)C(C#N)c1nc2ccccc2nc1N1CCCCC1 (stereo not drawn),-1.25%
19,CCOc1ccc(C(=O)Nc2ccc(CN3CCOCC3)cc2)cc1Br,-46.6%
20,Cc1ccc(NC(=O)c2cccc(S(=O)(=O)N3CCCC3)c2)nc1,-7.18%
21,CCN(c1ccccc1)S(=O)(=O)c1ccc(Cl)c(NC(=O)CN(C)C2CCN(C)CC2)c1,-38.8%

row,Structure (SMILES),"hERG current change (%, negative = inhibition) at 10uM"
1,CCOC(=O)C1CCN(C(=O)C2CCCN(c3ncnc4c3nc3n4CCCCC3)C2)CC1 (stereo not drawn),-34.1%
2,CC(=O)NC(CC(=O)Nc1cccc(S(=O)(=O)N2CCCCC2)c1)c1ccccc1 (stereo not drawn),-1.76%
3,C=CCn1c(O)c(C(C)=NCc2cc(OC)cc(OC)c2)c(=O)[nH]c1=O,-37%
4,O=C(NCCc1ccc(Cl)cc1)C1CCCN1C(=O)Nc1ccccc1 (stereo not drawn),-11.5%
5,Cc1cccc2c1-c1sc(C(=O)NCCCN3CCCC(C)C3)cc1CO2 (stereo not drawn),-77.9%
6,CCOC(=O)c1c(NC(=O)CSc2nc3ccc(C)cc3[nH]2)sc2c1CC(C)(C)NC2(C)C,-44.3%
7,Nc1ccccc1-c1nnc(-c2ccccc2N)n1N,8.38%
8,CCOC(=O)C1CCCN(C(=O)/C=C/c2ccc([N+](=O)[O-])cc2)C1 (stereo not drawn),-64.8%
9,Cc1ccnc(NC(=O)c2ccc(S(=O)(=O)N3CCCCC3)cc2)c1,-17.9%
10,COc1ccccc1N1CCN(C2CCCN(Cc3cccc(O)c3)C2)CC1 (stereo not drawn),-9.65%
11,C#CCOCCOCCOCCNc1nc(N2CCN(C(=O)CCCCCCCCCCNC(=O)[C@@H](CCC(=O)O)n3cc(CCCCCN)nn3)CC2)nc(N2CCN(C(=O)CCCCCCCCCCNC(=O)[C@H](CO)n3cc(CCCSC)nn3)CC2)n1,11.9%
12,Cn1c(CCN2CCCCC2)nc2cc(NC(=O)COc3ccc([N+](=O)[O-])cc3)ccc21,-63.1%
13,O=C(/C=C/c1ccc(F)cc1)N1CCCN(C(=O)/C=C/c2ccc(F)cc2)CC1,-75.6%
14,CC(C)c1cc(CN2CCN(Cc3ccc(F)c(F)c3)C(CCO)C2)[nH]n1 (stereo not drawn),-52.4%
15,COc1ccc(OC)c(S(=O)(=O)NCc2ccccn2)c1,11.9%
16,CCc1c(C)nc2cc(-c3cc(OC)cc(OC)c3)nn2c1N1CCN(CCN2CCOCC2)CC1,-33.5%
17,O=C(c1ccc([N+](=O)[O-])cc1)N(Cc1cccs1)C1CCS(=O)(=O)C1 (stereo not drawn),-50%
18,COc1ccc(N2CC(C(=O)OCC(=O)Nc3ccccc3C)CC2=O)cc1 (stereo not drawn),15.6%
19,COc1ccc(CCNC(=O)CSc2nnc3ccc(-c4ccccn4)nn23)cc1OC,2.17%
20,CN1C[C@@H]2C(c3ccc(C(F)(F)F)cc3)C3(c4ccccc4)CC2(C3)[C@H]1c1ccccc1 (stereo partly drawn),-1.14%
21,CC(=O)c1ccc(NC(=O)CSc2nnc(-c3ccco3)o2)cc1,-73.9%
